Screening data from PubChem BioAssay.
This is a sample that favours compounds with a hit; in the whole collection about 6.5% have one here.
NADH enzymes = blocks coupling enzymes of NAD/NADH assays | coupled PK/LDH NADH assays, four targets | IC50, µM (doses to about 10 µM), for inactives: at the highest dose inhibition | 65,000 tested, 0.02% active;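 active means single-dose screening hits from any of four coupled enzyme assays that gave an IC50 when retested across doses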;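 further: the DPM-DC format reads NADH fluorescence rather than 340 nm absorbance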
A340 absorber = compounds absorbing at 340 nm; compound absorbance at 340 nm, fold over control; fold change at 10 µM; 65,000 tested, under 10 active; AID 708;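 active means at 10 µM dose, initial 340 nm absorbance at least 2 fold that of control wells; inactive means change under 2 fold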;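 further: initial absorbance extrapolated from kinetic A340 decline of NADH oxidation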
DPM-DC inhibit = inhibitors of Streptococcus pneumoniae diphosphomevalonate decarboxylase; purified DPM-DC, PK/LDH coupled NADH fluorescence; calls only at 10 µM; 65,000 tested, 0.49% active;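 active means the 320 compounds with the highest percent inhibition in the single-dose primary screen, excluding strongly autofluorescent ones, cut at about 32% in these data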;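 further: kinetic rate of NADH fluorescence loss reporting ADP formed by the decarboxylase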
MK inhibit = S. pneumoniae mevalonate kinase inhibition; purified MK, PK/LDH-coupled NADH absorbance 340 nm; inhibition, % at 10 µM; 65,000 tested, 0.48% active;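 active means ranked among the strongest by inhibition in the single 10 µM screen, a fixed top-ranked set picked for dose follow-up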
Fluor 339 460 = intrinsic fluorescence of library compounds, ex339/em460 – biochemical, MLSMR library, data from DPM-DC assay, artefact control, profiling panel; compound autofluorescence, ex339/em460 nm, NADH buffer; hits give high values; 1 = no-compound wells, NADH background; fluorescence fold increase at 10 µM; 65,000 tested, 5.5% active;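 active means at 10 µM, mean starting fluorescence two-fold or more over control wells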;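 further: signal is the first read of a kinetic run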
PMK inhibit = inhibitors of Streptococcus pneumoniae phosphomevalonate kinase; inhibition, % at 10 µM; 65,000 tested, 0.49% active; purified PMK, PK/LDH-coupled NADH absorbance 340 nm;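 active means top-ranked compounds by inhibition in the single 10 µM screen, taking a fixed number of the strongest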;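 further: 0% = full reaction with DMSO carrier and 100% = background rate without enzyme reaction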
Starred values were filed as active, the others as inactive; i = inactive; x = not tested or not shown; + = active, no number.

SMILES | NADH enzymes | A340 absorber | DPM-DC inhibit | MK inhibit | Fluor 339 460 | PMK inhibit
Cc1cc(C)c(S(=O)(=O)N2CCCCC2)c(C)c1-n1ncnn1 | 3% | 1.1 | i | 8 | 1.1 | 0
CCCCN(CC)CCCNC(=O)c1cc2cc3ccc(OC)cc3nc2o1 | 8% | 1.1 | x | 1 | 5.1* | 15
Cc1c(C(=O)Nc2ccc3oc(-c4cccnc4)nc3c2)oc2ccccc12 | 11% | 1.1 | x | 13 | 3.8* | 8
COC(=O)c1cc(NCc2ccc3c(c2)OCO3)ccc1N1CCOCC1 | 9% | 0.99 | i | 11 | 1.7 | 10
COc1ccc(N2CC(O)=C(c3nc4ccccc4s3)C2=N)c(OC)c1 | 10% | 1.1 | i | 0 | 1.6 | 13
CC(C)Oc1ccc(-c2nn(-c3ccccc3)cc2/C=c2\sc3ncnn3c2=O)cc1 | 3% | 1 | x | 7 | 3* | 8
COc1ccc(CCn2c(N)c(C(=O)NCc3ccco3)c3nc4ccccc4nc32)cc1OC | 7% | 1 | x | 10 | 3.6* | 3
COc1ccc(-c2cn3cc(C)ccc3n2)cc1OC | 2% | 1 | x | 0 | 2.5* | 0
Cc1[nH]nc2c1C(c1ccc(F)cc1)C1=C(CC(C)(C)CC1=O)N2 (stereo not drawn) | 5% | 1.1 | x | 8 | 3.1* | 12
COc1cc(OC)cc(-c2nnc(SCC(=O)Nc3cc(C)on3)o2)c1 | 11% | 0.98 | i | 0 | 1 | 10
CC(C)N1CC=C2C(C#N)=C(N)C(C#N)(C#N)C(c3ccccc3)C2C1 (stereo not drawn) | 11% | 1 | i | 6 | 2 | 0
Cc1ccc(C(=O)OCc2cn3ccccc3n2)cc1 | 2% | 1 | i | 1 | 1.1 | 5
CCCC(=O)N1CCN(S(=O)(=O)c2cc(Cl)ccc2OC)CC1 | 3% | 0.97 | x | 3 | 5.1* | 3
Cn1c(/C=N/c2nc3ccccc3[nH]2)nc2ccccc21 | 6% | 1 | i | 7 | 1.2 | 5
N#Cc1nc(-c2ccccc2Cl)oc1NCC1CCCO1 (stereo not drawn) | 6% | 1.1 | i | 1 | 1.7 | 2
Oc1ccccc1Cn1c(-c2ccccc2O)nc2ccccc21 | 9% | 1.1 | x | 6 | 3.8* | 11
O=C(Nc1ccc2c(c1)OC1(CCCC1)O2)C1CC1 | 5% | 1 | i | 7 | 1.1 | 7
CC(=O)Nc1cc2nn(-c3ccccc3)nc2cc1Cl | 6% | 1.1 | x | 11 | 2.3* | 0
CC1CCc2c(sc(NC(=O)c3noc4c3CCCC4)c2C(N)=O)C1 (stereo not drawn) | 3% | 1.1 | x | 6 | 4.8* | 0
CC1(C)Cc2c(C#N)c(NCc3ccco3)nc(-c3ccco3)c2CO1 | 2% | 1 | x | 2 | 2.2* | 2
N#Cc1nc(COc2ccccc2)oc1N1CCN(Cc2ccccc2)CC1 | 5% | 1 | i | 8 | 1.2 | 7
COc1ccc(CCn2c(-c3ccco3)nc3nc4ccccc4nc32)cc1 | 3% | 1 | i | 0 | 1.4 | 9
COc1cc(-c2nnc(COc3ccc4ccccc4c3)o2)cc(OC)c1OC | 15% | 1 | i | 16 | 1 | 28*
CCN1CCCC1CN(Cc1cc2cc(OC)ccc2[nH]c1=O)C(=O)NCc1ccccc1 (stereo not drawn) | 8% | 1.1 | x | 3 | 4.3* | 13
Cc1ccc(CNC(=O)c2ccccc2NS(C)(=O)=O)cc1 | 10% | 1 | x | 13 | 4* | 7
SMILES | NADH enzymes | A340 absorber | DPM-DC inhibit | MK inhibit | Fluor 339 460 | PMK inhibit
CCOc1cc2[nH]c(=O)n(Cc3ccc(C(=O)NCCOC)cc3)c(=O)c2cc1OCC | 18% | 1.1 | + | 8 | 0.92 | 12
c1ccc(C2Nc3ccccc3-c3nc4ccccc4n32)nc1 (stereo not drawn) | 5% | 1.1 | x | 9 | 2.3* | 1
COc1ccccc1N(C(=O)c1snc(C(N)=O)c1N)C(C(=O)NC1CCCC1)c1ccco1 (stereo not drawn) | 15% | 1 | i | 6 | 2.9* | 10
COc1ccc2[nH]c(=O)c(CN(Cc3cccnc3)C(=O)Nc3ccccc3)cc2c1 | 12% | 1.1 | i | 4 | 2.5* | 13
Cc1ccc(N2CCN(c3cc(C)nc4c5c(C)cc(C)nc5nn34)CC2)cc1 | 10% | 0.97 | i | 6 | 1.1 | 8
CCOc1ncccc1C(=O)OCC(=O)NCCc1ccc(OC)cc1 | 2% | 1 | i | 0 | 1 | 5
Cc1ccc2cc3c(nc2c1)N(Cc1ccco1)CC3 | 3% | 1.1 | x | 1 | 3.8* | 5
O=C(O)CNCC1COc2ccccc2O1 (stereo not drawn) | 5% | 1 | i | 2 | 1.1 | 14
O=C(NCc1cccs1)c1cc2ccccc2o1 | 6% | 1 | i | 3 | 1.1 | 15
O=C1CC(N2CCC(O)(c3ccc(Cl)cc3)CC2)C(=O)N1Cc1ccc(N2CCCC2=O)cc1 (stereo not drawn) | 0% | 1.1 | i | 1 | 1.1 | 0
Cc1nc2nc(-c3cccs3)cn2nc1C | 12% | 1 | x | 11 | 3.7* | 13
Cc1cc(C)n(CCCNCC(O)c2ccccc2)n1 (stereo not drawn) | 18% | 1.1 | i | 53* | 1.1 | 0
COc1ccc(-c2nc3nc(C)cc(C)n3n2)cc1 | 5% | 1 | x | 5 | 3.7* | 5
CCCCc1nc2sc3c(c2c(=O)[nH]1)CCC3 | 2% | 1 | i | 2 | 1.1 | 3
O=c1[nH]c2c(s1)C(c1ccco1)C1C3CCC(C3)C1S2 (stereo not drawn) | 2% | 1 | i | 10 | 1 | 0
C=CCc1ccccc1OCC(CN1CCCCC1)OC(C)=O (stereo not drawn) | 6% | 0.99 | i | 0 | 1.3 | 18
COc1ccc(-c2nc(C#N)c(NCC3CCCO3)o2)cc1OC (stereo not drawn) | 4% | 1.1 | x | 8 | 3.9* | 0
Cc1cc(C)c2c(n1)nn1c(NCCCn3ccnc3)cc(C)nc21 | 10% | 0.98 | x | 10 | 3.9* | 9
CCSc1nnc(NC(=O)C(CC)Oc2ccccc2)s1 (stereo not drawn) | 12% | 0.81 | i | 14 | 1.1 | 21
CCc1cc2c(-c3ccccc3)cc(=O)oc2c(CN2CCOCC2)c1O | 6% | 1.1 | i | 14 | 2.5* | 4
COc1ccc(-c2nnc3ccc(SCC(=O)N4CCN(c5ccccc5)CC4)nn23)cc1 | 8% | 1 | i | 13 | 1.2 | 8
Cc1cc(NC(=O)CCC(=O)N(c2ccccc2)C(C(=O)NCC2CCCO2)c2cccnc2)no1 (stereo not drawn) | 4% | 1 | i | 2 | 1.1 | 10
c1cc(-c2nc3cc(Oc4ccc5oc(-c6ccncc6)nc5c4)ccc3o2)ccn1 | 4% | 1 | i | 7 | 2.6* | 4
Cn1c(/C=N/n2cnnc2)nc2ccccc21 | 3% | 1 | x | 6 | 2.5* | 7
